Pf Dd2 inh – Plasmodium falciparum Dd2 growth inhibition; 4.3% of 120,000 active; AID 1347417; P. falciparum Dd2 growth, SYBR Green, 72 h; Potency, µM (doses to about 28.9 µM), for inactives: top-dose activity, negative = inhibition, usual class: inhibitors; active = well fitted inhibition curve with a large enough effect;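 also: plate controls were DMSO vehicle for no effect and reference drug for full effect; nearly all actives have a fitted effect of over 65% in size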
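Infected erythrocytes (Dd2, 0.3% parasitemia, 2.5% hematocrit final) are added to compound in RPMI-1640/Albumax II medium, grown 72 h at 37C in low oxygen, then lysed with saponin/Triton-X containing SYBR Green and read by fluorescence.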
* hit, by the source's call; [ ] = remark or other dose. This excerpt belongs to a sample that is enriched for hits. Potency is read from the fitted curve at half-maximal effect.

Cc1ccc(-c2cc(C(=O)NCc3cnn(C)c3C)c3cc(Br)ccc3n2)cc1 was read as Pf Dd2 inh 11µM*.
COc1ccc(C(=O)Nc2ccc(C(O)[C@H]3COCC(=O)N3CC(C)C)cc2)cc1 (some centres not stated) was read as Pf Dd2 inh inactive.
For CCOc1cccc(C2c3c(oc4ccc(F)cc4c3=O)C(=O)N2CCc2ccc(OC)cc2)c1 (configuration not stated) the results were Pf Dd2 inh 2%.
For COCCc1nn2c(=O)cc(COC(=O)c3ccc(Br)cc3)nc2s1 the results were Pf Dd2 inh -14%.
Screening COc1ccccc1-c1[nH]nc2ncc(-c3ccccc3F)nc12 returned Pf Dd2 inh -22%[44.1 µM].
CC(=O)c1ccc(NC(=O)O[C@@H]2CO[C@H]3[C@@H]2OC[C@@H]3n2nnnc2SCc2ccco2)cc1 was read as Pf Dd2 inh 6.3µM*.
`COCCCNC(=O)c1ccc(Cn2c(SCc3ccc(F)cc3)nc3cccnc32)cc1` gave Pf Dd2 inh -22%.
`Cc1nnc(CN(C)c2ccc(-c3nc(CCCc4ccccc4)no3)cn2)o1` gave Pf Dd2 inh inactive.
For Cc1ccccc1-c1nc(C2CC(=O)N(c3ccc(F)c(Cl)c3)C2)no1 (configuration not stated) the results were Pf Dd2 inh 67%.
For CN(C)c1cccc(-c2cnc(Nc3ccc4c(c3)OCCO4)c3c2CCO3)c1 the results were Pf Dd2 inh -29%[44.1 µM].
`CCOc1ccccc1C1NC(=O)N(CC(=O)Nc2cccc(CC)c2)C2=C1C(=O)OC2` (configuration not stated) gave Pf Dd2 inh inactive.
`Cc1ccsc1C(=O)NC1CCN(C(=O)N2CC3CC(C2)[C@H]2CCCC(=O)N2C3)CC1` (some centres not stated) gave Pf Dd2 inh -24%.
Screening CCCc1ccccc1OCC(=O)c1ccc2c(c1)N(CC(=O)N1CCOCC1)C(=O)CO2 returned Pf Dd2 inh -8%.
COc1ccc(N2CCN(C3CCCN(Cc4cc(=O)[nH]c(=O)[nH]4)C3)CC2)cc1 (configuration not stated) was read as Pf Dd2 inh -1%.
For O=C(CCc1nc(-c2cccs2)no1)Nc1ccc([N+](=O)[O-])cc1 the results were Pf Dd2 inh 11µM*.
For Cn1ncc(N2CCCC(CC(=O)NCCC3=CCCCC3)C2)cc1=O (configuration not stated) the results were Pf Dd2 inh -3%.
Screening Oc1ccccc1-c1cc(C2=CCOCC2)c2cncn2c1 returned Pf Dd2 inh 1.3µM*.
Screening COc1cccc(-c2[nH]ncc2CN)c1 returned Pf Dd2 inh 3%.
Screening CCn1ncc(N2CCC(NC(=O)c3ccc4c(c3)OCO4)CC2)cc1=O returned Pf Dd2 inh 31%.
`COC(=O)c1sc(-c2ccccc2)cc1NC(=O)Nc1ccccc1Cl` gave Pf Dd2 inh 11µM*.
For CCN(CCS(=O)(=O)c1ccc(C)cc1)C(=O)c1csc(C(C)=O)c1 the results were Pf Dd2 inh 21%.
`COc1ccc(-c2ccc3ncc(Nc4ccnc(N5CCOCC5)c4)n3n2)cc1OC` gave Pf Dd2 inh -1%[44.1 µM].
For CCC(=O)N1Cc2ccccc2CC2(CCCN2Cc2ccc(OC)cc2)C1 (configuration not stated) the results were Pf Dd2 inh -6%.
For Clc1ccc(-c2cc3c(cn2)CN(Cc2ccncc2)CCN3)cc1 the results were Pf Dd2 inh inactive.
For OCC1CN(c2ncccn2)CC12CCNCC2 (configuration not stated) the results were Pf Dd2 inh 38%.
For CN(C)CCC(=O)N1Cc2ccccc2CC2(CCCN(CC3CCOCC3)C2)C1 (configuration not stated) the results were Pf Dd2 inh -10%.
`COc1ccccc1C1CCCN1C(=O)CCCn1nnnc1CN1CCOCC1` (configuration not stated) gave Pf Dd2 inh -11%.
For CCCCCC(=O)N1CC[C@@H](CC(=O)N(C)CCC#N)[C@@H](CC)C1 the results were Pf Dd2 inh -8%[44.1 µM].
Cc1cc(C)c(CNC(=O)c2nc(-c3ccccc3C#N)cc3c2ccn3C(C)C)c(=O)[nH]1 was read as Pf Dd2 inh inactive.
O=C(NC1CCCCC1)c1ccc(CSc2nc3ccncc3n2Cc2cccc(F)c2)cc1 was read as Pf Dd2 inh 11µM*.
CCCN1CCN(c2cc3c(cc2F)c(=O)c(S(=O)(=O)c2ccc(CC)cc2)cn3CC)CC1 was read as Pf Dd2 inh 10µM*.
Screening C[C@@H]1CN(C(=O)c2cnc3sccn3c2=O)C[C@@]1(O)C1CCC1 returned Pf Dd2 inh -2%.
Screening Cc1ccc(C(=O)N2CCc3sc(C(=O)NCc4ccc(N(C)C)cc4)cc3C2)cc1 returned Pf Dd2 inh -20%.
COCCOC1CCOC2(CCN(C(=O)c3cc(-c4ccc(F)cc4)n[nH]3)CC2)C1 (configuration not stated) was read as Pf Dd2 inh 11µM*.
`COCCNC(=O)CCc1c(C)nn(-c2ccc(F)cc2)c1Oc1ccc(F)cc1F` gave Pf Dd2 inh inactive.
For C[C@H](C(=O)N1CCOCC1)C1CC[C@@]2(C)Cc3sc(-c4ccccc4)nc3[C@@H](C)[C@@H]2[C@H]1O (some centres not stated) the results were Pf Dd2 inh -25%.
Screening CC(C)C(=O)N1CCOC[C@H](Oc2ccc(C(F)(F)F)cn2)C1 returned Pf Dd2 inh -14%[44.1 µM].
`CC(C)Oc1ccccc1CN1CCC([C@@H]2CNC[C@H]2CO)CC1` gave Pf Dd2 inh -1%.
CC(C)CN1C(=O)c2ccccc2C(C(=O)NC(C)C)C12CCCC2 (configuration not stated) was read as Pf Dd2 inh -13%.
`O=C(O)C[C@@H]1CCN(C(=O)c2ccnc(Cl)c2)C[C@@H]1CCN1C[C@@H]2C[C@H](C1)c1cccc(=O)n1C2` gave Pf Dd2 inh -2%.
For COC(=O)c1ccccc1NC(=O)c1sc2nc(C)cc(C)c2c1NC(=O)c1ccccc1OC the results were Pf Dd2 inh 33%.
For CCc1ccc2ncc(C(=O)c3ccc(C)c(C)c3)c(N3CCC(C(N)=O)CC3)c2c1 the results were Pf Dd2 inh -34%.
`CN(Cc1ccc(-c2ccccc2)cc1)C(=O)c1cccc(Cl)c1` gave Pf Dd2 inh -13%[44.1 µM].
`COc1ccc(C2CC(=O)c3c([nH]c(C(=O)OC4CCCCCC4)c3C)C2)cc1OC` (configuration not stated) gave Pf Dd2 inh 10µM*.
`O=C(c1ccc(F)cc1)N1CCc2nc(C3CC3)nc(-c3ccc(O)cc3)c2CC1` gave Pf Dd2 inh inactive.
For O=C(Nc1ccc(Cl)cc1)N1CCn2c(nnc2C2CC2)C1 the results were Pf Dd2 inh inactive.
For O=C(O)[C@H]1C[C@H](C(=O)NCc2ccncc2)CN(C(=O)C2CCCC2)C1 the results were Pf Dd2 inh 10%.
Screening COc1ccc(Nc2nnc(-n3nc(C)cc3C)c3ccccc23)cc1 returned Pf Dd2 inh -14%.
Screening COc1ccc(C(=O)N[C@H](C)c2onc(-c3ccc(F)cc3)c2C(=O)O)cc1 returned Pf Dd2 inh 16%[44.1 µM].
`c1ccc(CN2CCNc3cnc(-c4ccc(N5CCOCC5)cc4)cc3C2)cc1` gave Pf Dd2 inh inactive.

Source: PubChem BioAssay (National Center for Advancing Translational Sciences (NCATS))
